Screens (PubChem)
A selection: hits, their analogues and other compounds. The true share with any hit is near 2.3%.
USP1 inh – blocks the human USP1/UAF1 deubiquitinase complex. Potency, µM (titrated, usually from 57.1 µM), without a hit: top-dose activity change, negative = inhibition, most hits filed as inhibitors. recombinant USP1/UAF1, Ub-Rhodamine cleavage fluorescence. 390,000 compounds, 0.23% hits. O94782; also: potency is read from the fitted curve at half-maximal effect; nearly all actives have a fitted effect of over 60% in size
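USP1/UAF1 complex (1 nM) preincubated 15 min at room temperature with compound, then Ub-Rho substrate (150 nM final) added. Kinetic fluorescence at 480/540 nm over 6 reads at 60 s intervals; 50 mM HEPES pH 7.8, 0.5 mM EDTA, 0.1 mg/ml BSA, 1 mM TCEP, 0.01% Tween-20.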
Coupling enz – inhibits coupling enzyme system, counter-screen for aldolase hits. coupling enzyme system counterscreen, AmpLite Red fluorescence. activity change, negative = inhibition, % at 58.2 µM, hits read low. 290,000 compounds, 0.67% hits; in the data active = activity change below about -30%
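Activity here indicates interference with the coupling reaction, not aldolase inhibition. Compounds at 57.5 uM final met coupling enzymes for 10 min at RT; substrate and AmpLite Red detection followed, with a 525/598 nm fluorescence read after 20 min.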
Tau ThT inhib – blocks human tau fibril formation measured by thioflavin T | P10636 | recombinant tau K18 P301L, heparin-induced fibrillization, ThT fluorescence | Potency, µM (highest dose often 57.4 µM), without a hit: at the highest dose activity, negative = inhibition, actives largely listed as inhibitors | 270,000 compounds, 2.1% hits | AID 1460; also: potency is read from the fitted curve at half-maximal effect; nearly all actives have a fitted effect of over 55% in size
Target sequence (P10636 561-689 P618L limits assumed): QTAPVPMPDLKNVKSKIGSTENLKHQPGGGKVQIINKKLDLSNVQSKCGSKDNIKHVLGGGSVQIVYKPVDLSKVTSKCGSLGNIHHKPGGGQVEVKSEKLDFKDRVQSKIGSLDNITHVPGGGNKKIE
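In this qHTS, human K18 P301L tau is incubated with compound and heparin for 6 hr at 37 C, and Thioflavin T fluorescence then reports fibril load.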
Tau fibril FP – inhibitors of human tau fibril formation; K18 P301L tau heparin fibrillization, Alexa594 FP, 6 h; 280,000 compounds, 0.39% hits; Potency, µM (doses to about 57.7 µM), for inactives: top-dose activity, negative = inhibition, usual class: inhibitors; also: potency is read from the fitted curve at half-maximal effect; nearly all actives have a fitted effect of over 55% in size
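Steps: dispense K18 P301L tau (15 uM plus 0.24 uM Alexa 594 tracer, final) in pH 7 sodium acetate; add compound; add heparin (20 uM final); incubate 6 hr, 37 C; add ThT (30 uM final); after 1 hr ambient, read FP.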
Tau fluor counter – counter-screen for tau fibril formation inhibitors | tau K18 P301L (four-repeat tau fragment) Alexa594 fluorescence, heparin fibrillization | Potency, µM (doses to about 57.7 µM), without a hit: at the highest dose activity change, negative = decrease | 280,000 compounds, 0.93% hits | AID 1463; also: potency is read from the fitted curve at half-maximal effect; nearly all actives have a fitted effect of over 55% in size
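Human K18 P301L tau (15 uM unlabeled plus 0.24 uM Alexa 594-labeled, final) in 100 mM sodium acetate pH 7 was mixed with compound and 20 uM heparin and incubated 6 hr at 37 C.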
* hit, by the source's call; u = inconclusive; x = not tested or not shown; [ ] = dose if it differs, or a comment. Unless noted, calls follow the shape of the dose curve; as a rule, active = well fitted curve in the direction sought with a large enough effect; inconclusive = small, poorly fitted or top-dose-only effect, or another doubt; inactive = no such curve, though single readings can be large; an effect the other way counts as inactive or inconclusive. % is scaled to controls: 0 for no effect and ±100 for the full control effect.

SMILES	USP1 inh	Coupling enz	Tau ThT inhib	Tau fibril FP	Tau fluor counter
CCCC(=O)C1=C(c2ccc(C)cc2)N(C(=O)CCC)n2cnnc2S1	u	x	16µM*	-14%	u
CCN(CC)S(=O)(=O)c1ccc(C(=O)NCCSc2c(-c3ccc(OC)cc3)[nH]c3ccccc23)cc1	-14%	x	-2%	3%	4µM*[quencher]
CCc1nc2ccc(C(=O)N3CCN(c4ccccc4)CC3)cc2nc1CC	-21%	x	-6%	-9%	-6%
CN(C)c1nc(-c2ccc3c(c2)OCO3)nc2ccccc12	x	-3	x	x	x
COC(=O)c1nnc(C(=O)NCc2ccccc2)c2[nH]c3ccc(OC)cc3c12	x	1	-21%	4%	-7%
COC(=O)NC(c1cccc(F)c1)[C@@]1(C(=O)OC)CCCC1=O (some centres undefined)	x	2	-7%[11.5 µM]	-1%[11.6 µM]	4%[11.6 µM]
O=[N+]([O-])c1ccc(Nc2ccc3ccccc3c2)nc1	-14%	-1	1.3µM*	-9%	u
[O-][N+](=Cc1ccccc1)CC1(O)CCCCC1	1%	x	x	x	x
CCCCC[n+]1ccn(C2=C([O-])c3ccccc3C(=O)/C2=N\S(=O)(=O)c2ccc(Cl)cc2)c1	u	-22	u	-3%	-15%
CC(=O)Nc1ccc(S(=O)(=O)Oc2ccc(/C=N/NC(=O)c3ccc(Cl)cc3)cc2)cc1	-4%	0	u	13µM*	u
Nc1ccc(/C=C/c2ccc3ncccc3c2)cc1	u	-2	6.3µM*	-6%	-29%
Cc1cnc(N)nc1-c1ccccc1	-23%	x	x	x	x
CCN(CCCNC(=O)Cn1ncc2c3ccccc3n(C)c2c1=O)c1cccc(C)c1	-19%	x	u	-1%	-25%
O=C(Nc1ccc(N2CCOCC2)cc1)Nc1ccc(Cl)c(Cl)c1	-10%	2	13µM*	u	8.9µM*[quencher]
O=C(Cn1ncc2c3ccccc3n(Cc3ccccc3F)c2c1=O)NCc1ccccc1Cl	5%	x	11%	-13%	-1%
Cc1cc(C(=O)Nc2nc(-c3ccccn3)cs2)ccc1[N+](=O)[O-]	-22%	-5	11µM*	6%	u
O=c1c2c([N+](=O)[O-])cc([N+](=O)[O-])cc2sn1Cc1ccccc1	-18%	1	x	x	x
COc1ccc(NC(=O)c2ccc(NCC3CCCO3)c([N+](=O)[O-])c2)cc1 (centres undefined)	-5%	-1	13µM*	6%	-22%
CN(C)c1ccc(N=Nc2nc3ccccc3n2C)cc1	-24%	-3	0.5µM*	u	13µM*[quencher]
COc1ccc(C)cc1NC(=O)c1ccc2c(c1)nnn2C1CCCC1	-10%	x	u	11%	-28%
COc1ccc(-c2ccc3c(N)c(C(=O)Nc4ccc(C)cc4C)sc3n2)cc1OC	-6%	x	u	5%	8.9µM*[quencher]
S=C(Nc1ccc2cn[nH]c2c1)Nc1ccccc1Cl	-18%	-47*	14µM*	-15%	u
C=CCn1c(O)c(CN2CCOCC2)c(C)c(C#N)c1=O	u	-31*	u	u	-24%
Cc1ccc(N2CC(C)Cn3c2nc2c3c(=O)[nH]c(=O)n2C)cc1C (centres undefined)	-5%	1	x	x	x
O=[N+]([O-])c1ccc(-c2nc(-c3ccc(F)cc3)c(-c3ccncc3)[nH]2)cc1	x	-1	14µM*	u	20µM*[quencher]
SMILES	USP1 inh	Coupling enz	Tau ThT inhib	Tau fibril FP	Tau fluor counter
Cc1ccc(C)c(NC(=O)COC(=O)c2c(C)nn(-c3ccccc3)c2C)c1	-17%	x	x	x	x
CC[C@H](C)[C@H](NC(=O)[C@H](CCC(=O)O)NC(=O)[C@H](C)NC(=O)[C@@H](NC(=O)[C@H](Cc1cnc[nH]1)NC(=O)[C@@H](NC(=O)[C@H](CCC(=O)O)NC(=O)[C@H](C)NC(=O)[C@@H](NC(=O)[C@H](CC(C)C)NC(=O)[C@H](Cc1cnc[nH]1)NC(=O)[C@H](Cc1cnc[nH]1)NC(=O)[C@H](CC(C)C)NC(=O)[C@H](Cc1c[nH]c2ccccc12)NC(=O)[C@H](Cc1ccccc1)NC(=O)[C@H](CCCNC(=N)N)NC(=O)[C@H](CCCNC(=N)N)NC(=O)[C@H](CCCNC(=N)N)NC(=O)[C@H](CC(C)C)NC(=O)[C@H](CC(=O)O)NC(=O)[C@H](CCC(N)=O)NC(=O)[C@@H](NC(=O)[C@H](CO)NC(=O)[C@H](CCCCN)NC(=O)CNC(=O)[C@H](CCCCN)NC(=O)[C@H](CC(=O)O)NC(=O)[C@H](Cc1cnc[nH]1)NC(=O)[C@H](CC(C)C)NC(=O)[C@H](CC(C)C)NC(=O)[C@H](CCC(N)=O)NC(=O)[C@@H](NC(=O)[C@H](CCC(=O)O)NC(=O)[C@H](CO)NC(=O)[C@@H](NC(=O)[C@H](C)N)C(C)C)[C@@H](C)CC)[C@@H](C)CC)[C@@H](C)CC)[C@@H](C)CC)[C@@H](C)O)C(=O)O	x	-1	x	x	x
CC(=O)c1ccc(S(=O)(=O)Nc2ccc(N3CCOCC3)cc2)cc1	-26%	1	x	x	x
CN(C(=O)c1cc2nc(-c3ccco3)cc(C(F)(F)F)n2n1)c1ccc(OC(F)(F)Cl)cc1	-11%	x	-4%	2%	-4%
CCSc1nc2ccccc2n1C(=O)/C=C/c1ccc(OC)c(OC)c1	-23%	3	7.9µM*	7.9µM*	-23%
Cc1ccc(S(=O)(=O)NCCc2cn3c(C)csc3n2)cc1	-28%	x	5%	2%	6%
CCN(CCS(=O)(=O)c1ccc(Cl)cc1)C(=O)Nc1ccccc1	-2%	-2	-11%	3%	-16%
O=C1N=c2ccccc2=C1c1sc(Nc2cccc(O)c2)nc1O	-13%	0	x	x	x
CN1CCN(C2=Nc3cc(F)ccc3Cc3ccccc32)CC1	x	6	3%	-4%	-3%
COc1ccc(-c2cc(C3CCN(c4ccc(C(C)=O)cc4[N+](=O)[O-])CC3)[nH]n2)cc1	-9%	-4	3.5µM*	-6%	u
O=[N+]([O-])c1ccc2c(c1N1CCCCC1)=NC1(CCCCC1)[N+]=2[O-]	-7%	-26	13µM*	u	u
COc1ccc(NC(=O)c2cccnc2Nc2ccccc2)cc1	-12%	2	-24%	-14%	16µM*[quencher]
CN(C)C(=S)N=Nc1[nH]c2ccccc2c1O	-29%	-1	16µM*	-23%	-24%
CS(=O)(=O)N(CC(=O)N1CCc2ccccc2C1)Cc1ccc(F)cc1	-20%	2	x	x	x
O=C(NCCSc1c[nH]c2ccccc12)c1ccc(Cl)cc1	-21%	x	u	-3%	20µM*[quencher]
O=C(NCCSc1c(-c2ccc(Br)cc2)[nH]c2ccccc12)c1ccc(S(=O)(=O)N2CCOCC2)cc1	-25%	x	-4%	-14%	4.5µM*[quencher]
Cc1cc(NC(=O)c2ccc([N+](=O)[O-])o2)ccc1NC(=O)c1ccco1	-15%	1	14µM*	4%	-20%
COc1ccc(NC(=O)Nc2cc(C)ccc2OC)cc1	-9%	0	u	9%	u
Cc1ccc(S(=O)(=O)Nc2cccc3ncccc23)s1	-23%	-40*	-16%	2%	-30%
COC(=O)c1cc(S(=O)(=O)N(C)Cc2ccco2)c[nH]1	-18%	4	x	x	x
Cc1ccc(C)c(NC(=O)C2CCN(c3nn4c(=O)cc(C)nc4s3)CC2)c1	-22%	x	-10%	2%	-4%
O=C(O)C1Nc2c(C(=O)N3CCOCC3)cccc2C2C=CCC12 (centres undefined)	u	-34*	14µM*	u	u
O=c1c2c3c(sc2[nH]c(=S)n1Cc1ccco1)CCC3	-17%	-2	u	-13%	-16%
Cc1ccc(OCc2nnc(NC(=O)c3ccco3)s2)cc1	-3%	-2	-10%	5%	-8%
COc1ccc(OC)c(/C=C2\S/C(=N/NC(=O)c3ccc4ccccc4c3)NC2=O)c1	12%	6	8.9µM*	3%	u
Cc1cccc(NC(=O)c2c(NC(=O)c3cccs3)sc3c2CCC(C)C3)c1 (centres undefined)	-17%	x	-4%	-5%	-16%
